IL-1B inflam inh – blocks inflammasome-driven IL-1 beta release | activity change, % at 57.5 µM | actives 4.7% (n = 360,000) | THP-1 LPS/ATP IL-1B secretion, AlphaLISA, 16 h; hits give low values; in the data active = activity change below about -50%; inconclusive = mostly about -30% to -49%; note: % is set by controls: 0 for no effect and ±100 for the full control effect
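THP-1 cells pretreated 1 hr with compounds (up to 57.5 uM final), then stimulated with LPS (250 ng/mL final) plus ATP (1.25 mM final); secreted IL-1B measured by AlphaLISA after 16 hr, decreased signal indicating inhibition.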
TDP1 cell noCPT – qHTS for Inhibitors of human tyrosyl-DNA phosphodiesterase 1 (TDP1): qHTS in cells in absence of CPT; Potency, µM (titrated, usually from 46.2 µM), for the others: top-dose activity change, negative = growth inhibition, hits mostly inhibitors; DT40 Tdp1-/- hTDP1 cells, no CPT, ATP luminescence, 48 h; actives 15% (n = 420,000); note: potency is the fitted concentration of half-maximal effect; % is set by controls: 0 for no effect and ±100 for the full control effect; nearly all actives have a fitted effect of over 55% in size
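A cellular qHTS used chicken DT40 cells lacking endogenous Tdp1 but carrying stably transfected human TDP1. Compounds were applied without camptothecin, and cell growth kinetics were judged by ATP-dependent luminescence after ≥48 hr.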
ASM inhibitor – blocks human secretory acid sphingomyelinase; P17405; placental ASM, HMU-PC fluorogenic substrate, 60 min; Potency, µM (highest dose often 57.5 µM), without a hit: at the top dose activity change, negative = inhibition, most hits filed as inhibitors; actives 0.006% (n = 340,000); note: potency is the fitted concentration of half-maximal effect
Target sequence (P17405 47-631 limits assumed): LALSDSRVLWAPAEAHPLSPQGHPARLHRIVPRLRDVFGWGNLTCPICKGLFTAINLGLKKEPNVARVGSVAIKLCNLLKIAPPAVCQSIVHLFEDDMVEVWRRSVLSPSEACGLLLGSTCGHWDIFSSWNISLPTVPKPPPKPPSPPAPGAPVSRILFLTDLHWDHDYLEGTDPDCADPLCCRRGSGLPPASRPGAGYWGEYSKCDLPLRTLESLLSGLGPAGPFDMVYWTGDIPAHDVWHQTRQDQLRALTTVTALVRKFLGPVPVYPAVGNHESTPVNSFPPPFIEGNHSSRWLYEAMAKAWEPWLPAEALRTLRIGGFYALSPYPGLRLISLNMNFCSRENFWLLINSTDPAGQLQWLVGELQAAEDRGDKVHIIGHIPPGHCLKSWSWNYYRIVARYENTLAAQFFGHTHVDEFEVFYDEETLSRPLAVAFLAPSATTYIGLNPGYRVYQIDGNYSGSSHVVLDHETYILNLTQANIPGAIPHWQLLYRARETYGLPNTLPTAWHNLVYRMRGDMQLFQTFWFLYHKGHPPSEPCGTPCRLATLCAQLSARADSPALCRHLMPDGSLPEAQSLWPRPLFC
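Fluorogenic HMU-PC substrate (9 uM final) is turned over by placental ASM in 60 min at 37 C after a 10 min compound preincubation. Reaction ended by alkaline stop (pH 10), with fluorescence read at 386/447 nm.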
TGFb inhibitor – TGF-b pathway inhibition; HepG2 CAGA-GFP TGF-b/SMAD3 reporter, GFP fluorescence, 18 h; TGF-beta stimulated, 500 pg/mL final; actives 1.2% (n = 410,000); Potency, µM (highest dose often 46.1 µM), for the others: at the top dose activity, negative = inhibition, most hits filed as inhibitors; note: potency is the fitted concentration of half-maximal effect; % is set by controls: 0 for no effect and ±100 for the full control effect; nearly all actives have a fitted effect of over 65% in size
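Inhibition was scored as loss of TGF-beta-induced (500 pg/mL final, 18 hours, 37 degrees C) GFP in HEPG2 cells carrying a CAGA-GFP reporter, in DMEM with 1% FBS. Well GFP was summed per cell; Activity was normalised to unstimulated and stimulated DMSO wells, then concentration-response fitting.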
DT40 TDP1 CPT – DT40-hTDP1 cell growth loss with CPT. chicken DT40 Tdp1-/-;hTDP1 cells + 20 nM CPT, ATP luminescence, 48 h. Potency, µM (highest dose often 46.2 µM), inactives show at the top dose activity change, negative = growth inhibition, usual class: inhibitors. actives 12% (n = 420,000); note: potency is the fitted concentration of half-maximal effect; % is set by controls: 0 for no effect and ±100 for the full control effect; nearly all actives have a fitted effect of over 55% in size
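Chicken DT40 Tdp1-/- cells complemented with human TDP1, 400 cells/well, exposed to compounds plus 20 nM camptothecin for at least 48 h at 37 C; viability read as ATP content by CellTiter-Glo luminescence.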
HepG2 tox – HepG2 cytotoxicity, counter-screen for TGF-b inhibitors; Potency, µM (series often up to 46.1 µM), without a hit: at the highest dose activity change, negative = cytotoxicity, actives largely listed as cytotoxic; AID 588856; actives 0.76% (n = 410,000); HepG2 CAGA-GFP viability, ATP luminescence, 18 h; note: potency is the fitted concentration of half-maximal effect
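HepG2 CAGA-GFP cells (1000/well, DMEM with 1% FBS) received compound, then TGF-beta at 500 pg/mL final, and were incubated 18 hours at 37 degrees C. Viability was read by CellTiter-Glo luminescence. Media-only wells were set as complete cell-killing and DMSO as no toxicity.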
Starred values were filed as active, the others as inactive; i = inactive; ? = inconclusive; nt = no result shown; [ ] = remark or other dose. Sampled rows, rich in hits. Any-hit rate of the full collection: about 19%. Unless noted, calls come from the whole dose curve; as a rule, active = well fitted curve in the direction sought with a large enough effect; inconclusive = small, poorly fitted or top-dose-only effect, or another doubt; inactive = no such curve, though single readings can be large; an effect the other way counts as inactive or inconclusive.

SMILES	IL-1B inflam inh	TDP1 cell noCPT	ASM inhibitor	TGFb inhibitor	DT40 TDP1 CPT	HepG2 tox
CC[C@@H]([C@H](C)O)n1ncn(-c2ccc(N3CCN(c4ccc(OC[C@@H]5CO[C@@](Cn6cncn6)(c6ccc(F)cc6F)C5)cc4)CC3)cc2)c1=O	nt	?	nt	nt	-6.7%	nt
CCOc1ccc(/C=C/C(=O)C(C(N)=O)=C2SCCS2)cc1	-4.5	?	-2.4%	?	?	-0.5%
C=CC[C@]1(O)CC[C@H]2[C@@H]3CCC4=CC(=O)CCC4=C3C=C[C@@]21C	nt	7.5µM*	nt	nt	13.3µM*	nt
COc1ccc(-c2nn(CCC#N)cc2C(=O)Nc2ccccc2Br)cc1[N+](=O)[O-]	-18.1	?	-1.8%	5.0%	-29.7%	7.2%
Cc1cc(NC(=O)c2cccn(Cc3cccc([N+](=O)[O-])c3)c2=O)no1	nt	-12.1%	nt	-1.2%	-14.1%	-9.3%
O=C(NCc1ccccc1)C(=O)NCC1OCCN1S(=O)(=O)c1ccc([N+](=O)[O-])cc1 (stereo unspecified)	23.8	?	4.3%	-17.9%	?	-10.9%
CCN(c1ccccc1)S(=O)(=O)c1ccc(C(=O)NCC(c2ccccc2OC)N2CCCC2)cc1 (stereo unspecified)	5.5	?	-2.0%	-9.7%	?	-13.1%
O=c1c2ccccc2nc(C[n+]2ccccc2)n1-c1cccc(C(F)(F)F)c1	0.0	-3.2%	-1.8%	-1.9%	23.5%	-1.6%
CCOc1ccccc1N(CC(=O)NCCc1ccc(OC)cc1)S(=O)(=O)c1ccc(C)cc1	-19.1	8.2µM*	nt	2.7%	10.3µM*	-8.5%
Cc1ccc(NC(=O)CN2C(=O)CN=C(c3ccccc3)c3ccccc32)c(C)c1	nt	?	nt	7.4%	?	-28.7%
COc1ccc(CN2CCc3nc(N4CCN(c5ccc(F)cc5)CC4)ncc3C2)c(OC)c1OC	nt	4.61µM*	nt	?	5.8µM*	-25.0%
CC1NC(=O)NC(=O)C1Br (stereo unspecified)	0.9	13.8%	1.0%	4.7%	-19.0%	0.5%
CC1(C)C(C(Cl)Cl)C2(Cl)C(Cl)C(Cl)C1(Cl)C2(Cl)Cl (stereo unspecified)	nt	-14.4%	nt	nt	?	nt
CC(NCc1ccccc1C(F)(F)F)C(O)c1ccccc1 (stereo unspecified)	-17.9	-24.5%	1.9%	0.2%	-1.1%	-94.5%
CC1Cc2ccccc2CN1 (stereo unspecified)	nt	5.1%	nt	-8.0%	-4.7%	2.3%
COc1ccc(C(=O)NCCn2cc(SC(C)c3ccccc3)c3ccccc32)cc1OC (stereo unspecified)	nt	11.6µM*	nt	?	16.4µM*	-19.7%
Cn1cccc1/C=C1\C(=O)NC(=O)N(CCC2=CCCCC2)C1=O	33.0	13µM*	-3.9%	13.7%	16.4µM*	0.4%
NC(Cc1ccc(F)cc1)c1csc(Nc2ccccn2)n1 (stereo unspecified)	-50.7*	16.4µM*	nt	?	?	25.1µM*
Cc1cccc(-n2c(-c3cccs3)nc3ccccc3c2=O)c1	24.0	?	-3.6%	?	16.4µM*	-10.3%
C[C@H]1[C@@H](OC(=O)CCC(=O)O)O[C@@H]2OC3(C)CC[C@H]4[C@H](C)CC[C@@H]1[C@@]24OO3	nt	0.106µM*	nt	nt	0.119µM*	nt
O=C(/C=C/c1ccc(Cl)cc1)N[C@@]12CCC(=O)[C@@H]3Oc4c(O)ccc5c4[C@@]31CCN(CC1CC1)C2C5	nt	10.3µM*	nt	nt	13µM*	nt
O=[N+]([O-])c1ccccc1-c1cc(-c2ccccc2)cc(-c2ccccc2)[n+]1Cc1ccccc1Cl	0.0	0.731µM*	-9.1%	?	0.651µM*	-40.0%
Cc1sc2ncnc(N3CCC(C(=O)Nc4ccc(C#N)c(Cl)c4)CC3)c2c1C	11.9	?	-5.6%	?	18.4µM*	-42.2%
CCCCCn1c(=O)c(C(=O)Nc2nc3ccccc3[nH]2)c(O)c2ccccc21	14.7	5.17µM*	65.6%	-11.1%	2.91µM*	-63.1%
CCN(CC)C(=O)c1ccc(NC(=O)CCn2nc(-c3ccc(C)cc3)c3ccccc3c2=O)cc1	nt	14.6µM*	nt	0.0%	18.4µM*	-22.2%
SMILES	IL-1B inflam inh	TDP1 cell noCPT	ASM inhibitor	TGFb inhibitor	DT40 TDP1 CPT	HepG2 tox
O=C(/C=C/c1ccccc1)c1c(O)n(CCc2ccccc2)c(=O)[nH]c1=O	-23.3	2.59µM*	-4.5%	2.0%	5.17µM*	1.7%
Cc1cccc(OP(=O)(Oc2ccccc2)OC(c2ccccc2)C(F)(F)F)c1 (stereo unspecified)	-0.8	18.4µM*	-0.4%	-6.4%	-22.1%	0.3%
C[n+]1ccc(-c2ccccc2)c2ccccc21	53.0	2.59µM*	18.4%	?	2.31µM*	-17.9%
COc1ccc(C(O)P(=O)(OC2CCCCC2)c2ccc(N(C)C)cc2)cc1OC (stereo unspecified)	-1.2	-0.2%	-1.4%	?	-24.7%	-2.3%
CCOc1ccc(N2CC(c3nc4ccccc4n3CCC3CCCCC3)CC2=O)cc1 (stereo unspecified)	nt	5.17µM*	nt	-8.7%	7.31µM*	-2.6%
Brc1ccccc1-c1ccccc1	-18.5	-8.3%	0.5%	4.9%	-18.1%	-10.0%
CCN1C[C@]2(C)CC[C@H](OC)[C@]34C5C[C@@H]6CC[C@@](O)(C5C(=O)O6)C(C13)[C@@H](OC(=O)c1ccccc1)C24	nt	-14.4%[9.04 µM]	nt	nt	2.9%[9.04 µM]	nt
CCN(CC)C(=O)c1ccc(NC(=O)COc2ccc(-c3nn(C)c(=O)c4ccccc34)cc2)cc1	5.0	?	-1.1%[11.5 µM]	10µM*	16.4µM*	-12.7%
CCCNC(=O)C(Cc1ccc(C(F)(F)P(=O)(OCC)OCC)cc1)NC(=O)c1ccc(C#N)cc1 (stereo unspecified)	-9.6	-29.1%	-2.4%	-28.8%	?	-45.5%
CCCCCCC(C)OC(=O)COc1ccc(Cl)cc1Cl (stereo unspecified)	nt	15.4%	nt	nt	18.4%	nt
C1CCC(NC2CCCCC2)CC1	5.8	-7.4%	7.5%	8.0%	4.6%	-26.0%
COC(=O)C1=C(c2ccc3ccccc3c2)C[C@@H]2CC[C@H]1N2C(=O)NC1Cc2ccccc2C1	-7.1	?	-3.9%	?	?	-3.0%
CCC(=O)N1CC(=O)Nc2ccc(C)cc2C1c1ccc(F)cc1 (stereo unspecified)	nt	9.2µM*	nt	19.4%	3.66µM*	1.4%
